Measurements reported in PubChem BioAssay AID1159580 (chemical genetic matrix, 2015).
Screen size: about 5,500 compounds; about 2,000 (36%) were called active. Another 18% or so got no clear call; they are omitted. No stated cut-off is given here; in the data, active means normalized growth mostly below about 0.91 (no sharp cut-off); inconclusive means no clear call, values can overlap the other calls; inactive means mostly above about 0.92. This is one part of the list.

Assay: chemical genetic growth profiling, strain panel (AID 1159580);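 further: tested at 20 µM; growth read once vehicle control cultures reached saturation at 30 °C; 1 = growth at the plate median or of vehicle wells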
Settings: growth OD

Measured: normalized growth

NC(C(=O)O)C(O)C(=O)O (stereo not drawn)
inactive: S. cerevisiae deletion strains, locus YJR066W, strain TOR1, stronger effect = lower value 0.994 | S. cerevisiae deletion strains, locus YJR075W, strain HOC1, stronger effect = lower value 1.01 | S. cerevisiae deletion strains, locus YKL009W, strain mrt4, stronger effect = lower value 1.02 | S. cerevisiae deletion strains, locus YKL068W, stronger effect = lower value 1.01 | S. cerevisiae deletion strains, locus YKL085W, strain MDH1 (second series), stronger effect = lower value 0.999 | S. cerevisiae deletion strains, locus YKL085W, strain MDH1, stronger effect = lower value 0.999 | S. cerevisiae deletion strains, locus YKL160W, strain elf1, stronger effect = lower value 0.974 | S. cerevisiae deletion strains, locus YKR001C, strain vps1, stronger effect = lower value 1.02 | S. cerevisiae deletion strains, locus YKR026C, strain gcn3, stronger effect = lower value 0.997 | S. cerevisiae deletion strains, locus YKR091W, strain srl3, stronger effect = lower value 0.984 | S. cerevisiae deletion strains, locus YLL001W, strain dnm1, stronger effect = lower value 0.987 | S. cerevisiae deletion strains, locus YLL026W, stronger effect = lower value 0.996 | S. cerevisiae deletion strains, locus YLL041C, strain sdh2, stronger effect = lower value 0.978 | S. cerevisiae deletion strains, locus YLR027C, strain aat2, stronger effect = lower value 0.998 | S. cerevisiae deletion strains, locus YLR039C, strain RIC1, stronger effect = lower value 1.02 | S. cerevisiae deletion strains, locus YLR058C, strain SHM2, stronger effect = lower value 1.01 | S. cerevisiae deletion strains, locus YLR102C, strain apc9, stronger effect = lower value 1.04 | S. cerevisiae deletion strains, locus YLR113W, strain HOG1, stronger effect = lower value 1.07 | S. cerevisiae deletion strains, locus YLR221C, strain rsa3, stronger effect = lower value 1.05 | S. cerevisiae deletion strains, locus YLR258W, strain gsy2, stronger effect = lower value 0.995 | S. cerevisiae deletion strains, locus YLR262C, strain YPT6 (second series), stronger effect = lower value 0.973 | S. cerevisiae deletion strains, locus YLR262C, strain YPT6, stronger effect = lower value 1.02 | S. cerevisiae deletion strains, locus YLR268W, strain sec22, stronger effect = lower value 1.07 | S. cerevisiae deletion strains, locus YLR320W, strain mms22, stronger effect = lower value 1.04 | S. cerevisiae deletion strains, locus YLR330W, strain CHS5, stronger effect = lower value 1.01 | S. cerevisiae deletion strains, locus YLR342W, strain FKS1 (second series), stronger effect = lower value 1 | S. cerevisiae deletion strains, locus YLR342W, strain FKS1, stronger effect = lower value 0.999 | S. cerevisiae deletion strains, locus YLR357W, strain rsc2, stronger effect = lower value 0.982 | S. cerevisiae deletion strains, locus YLR370C, strain arc18, stronger effect = lower value 0.988 | S. cerevisiae deletion strains, locus YLR371W, strain rom2, stronger effect = lower value 1.02 | S. cerevisiae deletion strains, locus YLR384C, strain iki3, stronger effect = lower value 0.981 | S. cerevisiae deletion strains, locus YLR418C, strain cdc73, stronger effect = lower value 1.03 | S. cerevisiae deletion strains, locus YML016C, strain PPZ1, stronger effect = lower value 1.01 | S. cerevisiae deletion strains, locus YML032C, strain rad52, stronger effect = lower value 1.02 | S. cerevisiae deletion strains, locus YML120C, strain ndi1, stronger effect = lower value 0.96 | S. cerevisiae deletion strains, locus YML124C, strain tub3, stronger effect = lower value 1.02 | S. cerevisiae deletion strains, locus YMR058W, strain fet3, stronger effect = lower value 0.99 | S. cerevisiae deletion strains, locus YMR078C, strain ctf18, stronger effect = lower value 1.04 | S. cerevisiae deletion strains, locus YMR125W, strain sto1, stronger effect = lower value 0.95 | S. cerevisiae deletion strains, locus YMR129W, stronger effect = lower value 1 | S. cerevisiae deletion strains, locus YMR205C, strain PFK2, stronger effect = lower value 0.966 | S. cerevisiae deletion strains, locus YMR223W, strain ubp8, stronger effect = lower value 1.03 | S. cerevisiae deletion strains, locus YMR231W, strain pep5, stronger effect = lower value 0.993 | S. cerevisiae deletion strains, locus YMR307W, strain GAS1, stronger effect = lower value 1.08 | S. cerevisiae deletion strains, locus YNL067W, strain RPL9B, stronger effect = lower value 1.01 | S. cerevisiae deletion strains, locus YNL071W, strain lat1, stronger effect = lower value 0.982 | S. cerevisiae deletion strains, locus YNL153C, strain GIM3, stronger effect = lower value 1.01 | S. cerevisiae deletion strains, locus YNL183C, strain NPR1, stronger effect = lower value 0.982 | S. cerevisiae deletion strains, locus YNL209W, strain ssb2, stronger effect = lower value 0.982 | S. cerevisiae deletion strains, locus YNL233W, strain BNI4, stronger effect = lower value 1.01 | S. cerevisiae deletion strains, locus YNL248C, strain rpa49, stronger effect = lower value 0.94 | S. cerevisiae deletion strains, locus YNL250W, strain rad50, stronger effect = lower value 1.05 | S. cerevisiae deletion strains, locus YNL271C, strain bni1, stronger effect = lower value 1.03 | S. cerevisiae deletion strains, locus YNL298W, strain CLA4, stronger effect = lower value 1.05 | S. cerevisiae deletion strains, locus YNL307C, strain MCK1, stronger effect = lower value 1.03 | S. cerevisiae deletion strains, locus YNL322C, strain KRE1 (second series), stronger effect = lower value 0.98 | S. cerevisiae deletion strains, locus YNR049C, strain mso1, stronger effect = lower value 0.981 | S. cerevisiae deletion strains, locus YNR052C, strain pop2, stronger effect = lower value 1.04 | S. cerevisiae deletion strains, locus YOL147C, strain pex11, stronger effect = lower value 1.02 | S. cerevisiae deletion strains, locus YOR001W, strain rrp6, stronger effect = lower value 1.01 | S. cerevisiae deletion strains, locus YOR061W, strain CKA2, stronger effect = lower value 1.01 | S. cerevisiae deletion strains, locus YOR069W, strain VPS5, stronger effect = lower value 1 | S. cerevisiae deletion strains, locus YOR070C, strain gyp1, stronger effect = lower value 1.03 | S. cerevisiae deletion strains, locus YOR080W, strain dia2, stronger effect = lower value 0.996 | S. cerevisiae deletion strains, locus YOR083W, strain WHI5, stronger effect = lower value 0.979 | S. cerevisiae deletion strains, locus YOR106W, strain vam3, stronger effect = lower value 0.956 | S. cerevisiae deletion strains, locus YOR136W, strain idh2, stronger effect = lower value 1.03 | S. cerevisiae deletion strains, locus YOR144C, strain elg1, stronger effect = lower value 1.02 | S. cerevisiae deletion strains, locus YOR184W, strain ser1, stronger effect = lower value 1.03 | S. cerevisiae deletion strains, locus YOR231W, strain MKK1, stronger effect = lower value 1.09 | S. cerevisiae deletion strains, locus YOR265W, strain rbl2, stronger effect = lower value 0.987 | S. cerevisiae deletion strains, locus YOR270C, strain vph1, stronger effect = lower value 1.01 | S. cerevisiae deletion strains, locus YOR290C, strain snf2, stronger effect = lower value 0.926 | S. cerevisiae deletion strains, locus YOR316C, strain cot1, stronger effect = lower value 1.02 | S. cerevisiae deletion strains, locus YPL051W, strain arl3, stronger effect = lower value 1 | S. cerevisiae deletion strains, locus YPL055C, strain LGE1, stronger effect = lower value 1.03 | S. cerevisiae deletion strains, locus YPL078C, strain atp4, stronger effect = lower value 0.949 | S. cerevisiae deletion strains, locus YPL106C, strain sse1, stronger effect = lower value 0.954 | S. cerevisiae deletion strains, locus YPL240C, strain hsp82, stronger effect = lower value 0.996 | S. cerevisiae deletion strains, locus YPL241C, strain CIN2, stronger effect = lower value 1 | S. cerevisiae deletion strains, locus YPL256C, strain CLN2, stronger effect = lower value 1.03 | S. cerevisiae deletion strains, locus YPR119W, strain clb2, stronger effect = lower value 1.02 | S. cerevisiae deletion strains, locus YPR141C, strain kar3, stronger effect = lower value 1.02 | S. cerevisiae deletion strains, locus YPR163C, strain tif3, stronger effect = lower value 1.03 | S. cerevisiae deletion strains, locus YPR167C, strain met16, stronger effect = lower value 1.02 | S. cerevisiae deletion strains, strain wtn01, stronger effect = lower value 1.03 | S. cerevisiae strains, strain wild type, stronger effect = lower value 1.01
active: S. cerevisiae deletion strains, locus YOL012C, strain htz1 1.88 [resistant]
